Measured potencies and affinities stand elsewhere. Active and inactive are the calls of the source.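 The calls were made as follows: active = fitted half-maximal dose no more than twice the top valid tested dose, for compounds that lower signal; inconclusive = fit invalid, or curve flat with activity between -70 and -30; inactive = potency past limit, curve flat within ±30, or signal increasing.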
What follows are compounds tested against NAD-dependent protein deacylase sirtuin-5, mitochondrial (Homo sapiens) (UniProt Q9NXA8) (assay: SIRT5 deacylase inhibitors, dose response, biochemical, fluorescence imaging, cherry-pick, set 6 (AID 720597;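 also: lower AMC signal can also come from blocking the trypsin step; 0% = median of neutral control wells and -100% = median of positive control wells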)). Details: Purified SirT5, succinyl-peptide-AMC/trypsin fluorescence; series mostly up to 15 µM; activity change, negative = inhibition: at the top concentration.
NAD-dependent protein deacylase sirtuin-5, mitochondrial (Homo sapiens), sequence (Q9NXA8 whole entry, looked up): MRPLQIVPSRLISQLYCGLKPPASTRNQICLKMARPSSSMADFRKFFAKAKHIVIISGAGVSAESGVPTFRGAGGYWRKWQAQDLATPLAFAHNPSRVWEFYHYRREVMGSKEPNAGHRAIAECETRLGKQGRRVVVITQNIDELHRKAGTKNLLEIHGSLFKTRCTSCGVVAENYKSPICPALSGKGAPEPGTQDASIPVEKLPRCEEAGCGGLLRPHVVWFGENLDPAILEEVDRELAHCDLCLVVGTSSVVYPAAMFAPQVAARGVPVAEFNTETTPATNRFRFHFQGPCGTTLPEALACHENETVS

Activity change, negative = inhibition, inactive:
COc1cccc(-c2ccc3c(c2)[C@H]2[C@H](CCN2C(=O)c2ccccc2F)[C@H](CO)N3C)c1 -15.6%
COc1ccc(S(=O)(=O)N(C)C[C@H]2OCCCC[C@H](C)Oc3ccc(NS(=O)(=O)c4ccc(F)cc4)cc3C(=O)N([C@H](C)CO)C[C@H]2C)cc1 1.34%
Cc1ccc(S(=O)(=O)N(C)C[C@H]2OCCCC[C@H](C)Oc3ccc(NS(=O)(=O)c4ccc(F)cc4)cc3C(=O)N([C@H](C)CO)C[C@@H]2C)cc1 -0.702%
CCCC(=O)Nc1ccc2c(c1)OC[C@@H](C)N(Cc1ccccc1)C[C@@H](C)[C@@H](OC)CN(C)C2=O -26.8%
CCCNC(=O)N1CC(=O)N2[C@H](CO)[C@@H](c3ccc(-c4ccc(F)cc4)cc3)[C@@H]2C1 -13.1%
C[C@@H]1CN([C@@H](C)CO)S(=O)(=O)c2ccc(C3=CCCCC3)cc2O[C@@H]1CN(C)C(=O)Cc1ccccc1 -17.8%
CN(C)CC#Cc1ccc([C@@H]2[C@@H](CO)N3CCCCN(C(=O)CN(C)C)C[C@H]23)cc1 -9.95%
O=C(C[C@@H]1CC[C@H](NS(=O)(=O)c2ccc(F)cc2)[C@H](CO)O1)N1CCN(c2ccccc2)CC1 -10.8%
COc1ccc(S(=O)(=O)Nc2ccc3c(c2)C(=O)N([C@H](C)CO)C[C@H](C)[C@H](CN(C)Cc2ccc(Oc4ccccc4)cc2)O3)cc1 13.6%
C[C@H]1CN([C@@H](C)CO)S(=O)(=O)c2ccc(C#CC3CC3)cc2O[C@@H]1CN(C)Cc1ccc(F)cc1 2.42%

Reference: PubChem BioAssay AID720597 (Broad Institute, 2013)
